# Compound activity from PubChem BioAssay.
# Only some compounds are listed: those with a hit (about 22% of all), similar ones and a draw of the others.
# CYP2C19 activ = activators of human cytochrome P450 2C19 | 96,000 tested, under 10 active | P33261 | AID 1025 | recombinant CYP2C19, luciferin-H EGE luminescence; active compounds read high; 0 = fully inhibited enzyme, 1 = untreated enzyme | activation factor at 5 µM;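 active = activation factor of at least 2 at 5 µM in the primary screen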;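 also: 0 = wells with 2.5 mM tranylcypromine and 1 = vehicle-only wells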
# Target sequence (P33261 whole entry, looked up): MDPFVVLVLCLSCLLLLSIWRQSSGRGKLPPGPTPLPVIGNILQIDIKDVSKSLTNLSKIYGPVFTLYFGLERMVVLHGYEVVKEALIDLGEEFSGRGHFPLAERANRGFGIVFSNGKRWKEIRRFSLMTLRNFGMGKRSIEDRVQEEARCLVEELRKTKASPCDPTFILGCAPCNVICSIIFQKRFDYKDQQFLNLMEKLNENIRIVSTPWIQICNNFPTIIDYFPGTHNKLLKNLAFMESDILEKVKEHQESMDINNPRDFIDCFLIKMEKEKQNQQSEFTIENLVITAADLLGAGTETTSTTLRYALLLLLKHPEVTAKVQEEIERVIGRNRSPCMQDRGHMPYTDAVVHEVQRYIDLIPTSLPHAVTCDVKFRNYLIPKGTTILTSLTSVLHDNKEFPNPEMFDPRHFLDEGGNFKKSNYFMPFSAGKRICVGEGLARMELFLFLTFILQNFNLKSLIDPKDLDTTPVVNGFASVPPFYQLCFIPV
# CYP2C19 inhib = inhibitors of human CYP2C19 | P33261 | CYP2C19 Supersomes, luciferin-H EGE luminescence, 30 min | inhibition, % at 5 µM | hit rate 21% among 96,000 | AID 778;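 active = CYP2C19 inhibition above a set limit at 5 µM in the primary screen, cut at about 50% in these data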;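 also: plate controls were negative control wells for no effect and 2.5 mM tranylcypromine positive control for full effect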
# CYP2C9 act = activators of human CYP2C9; P11712; recombinant CYP2C9, luciferin-H conversion, luminescence; active compounds read high; factor 1 = untreated enzyme, 0 = blocked; activation factor at 5 µM; hit rate 1.4% among 96,000;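 active = activation factor of 2 or more for CYP2C9 at a 5 µM dose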;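 also: 0 = sulfaphenazole-blocked wells and 1 = vehicle-only wells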
# CYP2C9 inhib = human CYP2C9 inhibition. P11712. hit rate 20% among 96,000. AID 777. CYP2C9 Supersomes, luciferin-H conversion, luminescence. inhibition, % at 5 µM;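 active = blocking of liver enzyme CYP2C9 beyond about 50% at 5 µM, limit read from the data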
# F-actin modifier = modifiers of cytoskeleton assembly; AID 836; inhibition, % at 2 µM; HUVEC TNFa F-actin phalloidin imaging, high content; hit rate 0.18% among 91,000;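 active = inhibition above the batch mean plus 3 SD and confirmed as a hit by visual image inspection, cut at about 30% in these data, passing the limit was not always enough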
# E-sel TNF inh = blocks E-selectin expression induced by TNF alpha | HUVEC TNFa-induced E-selectin immunofluorescence, high content | inhibition, % at 2 µM | hit rate 0.71% among 120,000 | AID 1246;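 active = inhibition above the batch mean plus 3 SD, and confirmed as a hit on visual image review, cut at about 43% in these data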;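 also: 0% = TNF-stimulated DMSO wells and 100% = unstimulated control wells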
# Active calls of the source: *; · = not tested or not shown.
SMILES,CYP2C19 activ,CYP2C19 inhib,CYP2C9 act,CYP2C9 inhib,F-actin modifier,E-sel TNF inh
CC(=O)N(C(C)=O)c1ncc2c([nH]c3ccccc32)c1C#N,1,4,0.9,14,15,2
O=C(COC(=O)c1ccc(O)cc1)NCCC1=CCCCC1,·,·,·,·,·,-20
COc1ccc(CNS(=O)(=O)c2ccc(S(=O)(=O)N3CCCCC3)cc2)cc1,0.8,22,0.7,33,·,·
Cc1cc(C)nc(Sc2c(C)nn(-c3ccccc3)c2C)n1,0.1,91*,0.8,25,·,-23
CCOc1ccc(C2C(C#N)=C(N)Oc3nc[nH]c(=O)c32)cc1OC (stereo not drawn),0.9,7,0.9,12,-34,6
COc1ccc(OC)c(S(=O)(=O)NCCc2ccccc2)c1,0.1,87*,0.3,69*,10,·
CC(=O)NC(CC(C)C)C(=O)NC(=O)NCc1ccccc1 (stereo not drawn),0.8,20,1.1,-5,·,0
O=C(CNC(=O)c1ccc(Br)cc1)NCC(=O)OCC(=O)c1ccccc1,·,·,·,·,·,-14
O=c1c2cnn(-c3ccc(F)cc3)c2ncn1Cc1ccccc1,·,·,·,·,0,0
O=C(CCCOc1ccc(Cl)cc1)N1CCOCC1,0.1,87*,1,1,-8,21
COc1ccccc1C(c1nnnn1C(C)(C)C)N1CCCc2ccccc21 (stereo not drawn),0.9,12,0.7,28,-14,·
COC(=O)CN(Cc1ccccc1)S(=O)(=O)c1ccc(OC)c(OC)c1,0.4,57*,1.1,-7,-6,·
N#Cc1nc(-c2ccco2)oc1NCCN1CCOCC1,0.9,12,1.1,-8,7,·
O=C(CCc1c[nH]c2ccccc12)NCc1ccc2c(c1)OCO2,0.1,92*,0.8,19,11,-1
Cc1ccc(Cl)c(NC(=O)COC(=O)c2ccccc2C(=O)c2ccc(Cl)c([N+](=O)[O-])c2)c1Cl,·,·,·,·,·,98*
O=C(O)CCCCCN1C(=O)CSC1=S,0.9,6,0.8,17,24,-15
CCC1=NC(c2ccccc2OC)N(O)C1(C)C (stereo not drawn),1,-1,1.1,-6,-9,1
N#Cc1ccsc1NC(=O)COC(=O)c1ccc2ccccc2c1,·,·,·,·,·,97*
CC(C)=CCC/C(C)=C/CCC(C)NCCN1CCNCC1 (stereo not drawn),0.7,30,0.9,10,-30,·
COc1ccccc1CN(C)C(=O)c1ccc2c(c1)NC(=O)CS2,0.1,93*,1.9,-94,-10,-6
O=C(NCc1ccncc1)Nc1ccc(F)cc1,0.1,92*,0.2,79*,23,-27
CCCCOC(=O)C1=C(C)Nc2ncnn2C1c1cccc(OC)c1OC (stereo not drawn),0.2,82*,0.4,58*,12,-8
Cc1ccc(/C=C(/C#N)c2nc(CCN3C(=O)c4ccccc4C3=O)cs2)cc1,0.5,53*,0.5,51*,-2,9
CCCCn1cnc2sc(-c3ccccc3)cc2c1=O,0.9,14,0.7,25,-31,26
COc1cc(C(=O)Nc2nc(C)c(Cc3ccc4c(c3)OCO4)s2)cc(OC)c1OC,·,·,·,·,·,-12
SMILES,CYP2C19 activ,CYP2C19 inhib,CYP2C9 act,CYP2C9 inhib,F-actin modifier,E-sel TNF inh
COc1cccc(NC(=O)Cn2c(=O)n(CC3CCCO3)c(=O)c3ccccc32)c1 (stereo not drawn),0.4,63*,0.6,41,10,33
COc1ccc2c(c1)-c1nc(/N=C/c3ccc(O)cc3)sc1CC2,·,·,·,·,·,8
CCOc1ccc(-c2cc(N)n(S(=O)(=O)c3ccc(OC)c(OC)c3)n2)cc1,0.6,40,0.7,34,2,·
COC1=Cc2c(ccc3ccc(=O)oc23)OC1(C)C,1,1,0.8,23,·,2
CCc1ccccc1NC(=O)CCc1nc(-c2ccc(C)cc2)no1,1.2,-16,1.1,-6,-15,-2
COc1ccc(NC2=Nc3ccccc3N3C2=Nc2c(c(C)nn2-c2ccc(C)cc2)C3c2cccnc2)cc1 (stereo not drawn),0.7,25,0.4,56*,-13,-2
O=S(=O)(c1ccc2ccccc2c1)N1CCCOC1,0.5,49,3.5*,-254,-12,3
NS(=O)(=O)c1ccc(CCNC(=O)CCCC2=NS(=O)(=O)c3ccccc3N2)cc1,1,3,0.9,14,·,-16
CN(CC(=O)Nc1ccncc1)S(=O)(=O)c1ccccc1,0,98*,0.4,63*,-5,15
COC(=O)[C@H](CCSC)NC(=O)Nc1ccc(C)cc1C,0.5,52*,0.8,24,·,·
CCOC(=O)c1c(NC(=O)Cc2cccs2)sc(C(=O)NC2CCCCC2)c1C,0.7,33,0.3,71*,7,17
Nc1nc(Nc2ccc(Cl)cc2Cl)nc(C(F)(F)F)n1,0.8,16,0.8,18,6,9
OC(CN1CCOCC1)CN(c1ccccc1)c1ccccc1 (stereo not drawn),0.3,70*,0.4,65*,14,-12
CN(C)C(CNC(=O)Nc1cccc(Cl)c1)c1cccnc1 (stereo not drawn),0.5,51*,0.6,39,14,-45
CC(CN1CCOCC1)OC(=O)C(c1ccccc1)c1ccccc1 (stereo not drawn),·,·,·,·,5,-13
O=C(Nc1ccc(Cl)cc1)c1cc2nc(-c3ccco3)cc(C(F)(F)F)n2n1,0.8,17,0.3,71*,-12,78*
C(=N\n1cnnc1)/c1cccc(Oc2ccccc2)c1,0.2,77*,0.4,57*,·,-42
CCOC(=O)C1CCCN(Cc2cc(=O)oc3cc(C)c(C)cc23)C1 (stereo not drawn),·,·,·,·,·,6
C=CCn1c(SCC(=O)Nc2cccc(OC)c2)nnc1-c1cccnc1,0.6,37,0.6,42,15,·
CC(=O)OCC(=O)C1=CCC2C3CCC4=CC(=O)C=CC4(C)C3(F)C(OC(C)=O)CC12C (stereo not drawn),·,·,·,·,·,24
O=C(Cc1cccc2ccccc12)Nc1nnc(-c2cccc([N+](=O)[O-])c2)s1,·,·,·,·,·,-8
Cc1occc1-c1nnc(SCC(=O)N2CCCc3ccccc32)n1Cc1ccco1,0.3,67*,0.5,50*,4,·
O=C1CC(O)(C(F)(F)F)Oc2c1ccc1ccccc21 (stereo not drawn),0.2,84*,0,96*,·,-20
CCCC(=O)NC1=C(C#N)C2(CCCC2)Cc2ccccc21,0.6,41,0.9,13,-4,-3
CCOCCN1CCN(c2c(C)c(C)nc3cc(-c4cc(OC)cc(OC)c4)nn23)CC1,0.1,87*,0.5,54*,-13,7
